Bioassay records from PubChem BioAssay.
ALOX12 inh = ALOX12 (human) lipoxygenase inhibition | P18054 | actives 1.1% (n = 580,000) | AID 1671190 | Potency, µM (titrated, usually from 108 µM), for inactives: at the highest dose activity change, negative = inhibition, most hits filed as inhibitors | purified 12hLO, xylenol orange hydroperoxide absorbance
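Purified human 12hLO at 150 nM in 25 mM Hepes, 0.01% Triton X-100, pH 7.0, preincubated 15 min at room temperature with compound. Reaction started with 40 uM arachidonic acid, 30 min at room temperature. Hydroperoxide measured by Fe-xylenol orange, 573/405 nm absorbance ratio.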
VDR inhibitor = vitamin D3 receptor (human) inhibition; P11473; VDR-SRC2-3 peptide fluorescence polarization, 2 h; Potency, µM, inactives show max response, negative = inhibition, most hits filed as inhibitors; actives 0.93% (n = 400,000); AID 504847
Target sequence (P11473 whole entry, looked up): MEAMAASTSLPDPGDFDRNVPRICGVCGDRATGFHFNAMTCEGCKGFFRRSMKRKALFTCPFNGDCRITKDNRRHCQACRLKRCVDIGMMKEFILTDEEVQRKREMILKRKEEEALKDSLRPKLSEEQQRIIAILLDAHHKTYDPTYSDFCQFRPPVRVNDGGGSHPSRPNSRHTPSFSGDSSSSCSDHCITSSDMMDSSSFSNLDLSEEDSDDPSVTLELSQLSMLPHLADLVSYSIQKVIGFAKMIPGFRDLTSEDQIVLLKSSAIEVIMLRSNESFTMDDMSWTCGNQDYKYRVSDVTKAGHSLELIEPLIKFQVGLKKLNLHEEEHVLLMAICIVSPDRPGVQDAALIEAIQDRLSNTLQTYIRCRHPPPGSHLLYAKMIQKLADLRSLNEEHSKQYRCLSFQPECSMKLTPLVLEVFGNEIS
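Two reagent solutions held at 4 deg C in the dark were dispensed, compounds pinned at 23 nl, and the mixture incubated 2 h at room temperature. Read-out: fluorescence polarization of VDR–SRC2-3 peptide binding.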
Sfp PPTase inh = inhibitors of Bacillus subtilis Sfp phosphopantetheinyl transferase; Q9F4F7; Biochemical Sfp PPTase activity, qHTS; Potency, µM, for the others: largest response in the series, negative = inhibition, actives largely listed as inhibitors; actives 3.5% (n = 310,000); AID 1490;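 note: the enzyme is Sfp with the accession as filed and its product quenches rhodamine fluorescence; 0% = enzyme reaction without inhibitor and -100% = no enzyme wells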
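Sfp 15 nM + cpd, 15 min RT; start w/ rhodamine-CoA 5 uM, BHQ-2-YbbR 12.5 uM (final); 50 mM Hepes pH 7.6, 10 mM MgCl2, 0.01% NP-40, 0.01% BSA; read 525/598 nm at 0 and 30 min.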
PLK1 PBD inh = blocks phosphopeptide binding to human PLK1 polo-box domain. P53350. Plk1 PBD binding of FITC phosphopeptide, fluorescence polarization. Potency, µM, for inactives: max response, negative = inhibition, most hits filed as inhibitors. actives 2.8% (n = 360,000). AID 720504; note: series mostly up to about 57 µM; nearly all actives have a fitted effect of over 65% in size
Starred values were filed as active, the others as inactive; ? = inconclusive; . = not tested or not shown. Sampled rows, rich in hits. Any-hit rate of the full collection: about 4.2%. Calls come from the whole dose curve; as a rule, active = well fitted curve in the direction sought with a large enough effect; inconclusive = small, poorly fitted or top-dose-only effect, or another doubt; inactive = no such curve, though single readings can be large; an effect the other way counts as inactive or inconclusive. Unless noted, % is set by controls: 0 for no effect and ±100 for the full control effect; potency is the fitted concentration of half-maximal effect.

SMILES	ALOX12 inh	VDR inhibitor	Sfp PPTase inh	PLK1 PBD inh
COc1ccccc1CCn1c(=O)c(-c2ccc(F)cc2)nc2cncnc21	72%	12%	16%	.
CC(=O)CSc1ncnc2sc3c(c12)CCC(C)C3 (stereo not given)	-17%	-2%	-21%	24µM*
CCCn1c(SCC(=O)Nc2ccccc2N2CCCCC2)nc2c1c(=O)n(C)c(=O)n2C	1%	72%	35µM*	-7%
Cc1sc(N/N=C/c2cccnc2)nc1-c1ccccc1	0%	-7%	-99%	-10%
COc1cc(C=C2C(=O)c3ccccc3C2=O)cc(OC)c1	-8%	?	-2%	1.1µM*
CCc1cccc(CC)c1N(COC)C(=O)Cn1c(C(C)O)nc2ccccc21 (stereo not given)	10%	-4%	89µM*	1%
COc1ccc(-c2oc3c(c2C(=O)OCCCO)C(OCCO)CCC3)cc1 (stereo not given)	15%	.	.	1%
CC1=C(C(=O)O)N2C(=O)C(NC(=O)c3ccccc3Cl)C2SC1 (stereo not given)	?	-4%	8.9µM*	?
CC(C)(CO)Nc1ncnc2onc(-c3ccc(F)cc3)c12	0%	-4%	9%	-2%
Oc1c(Cl)cc(Cl)c2c1NCCC2	?	32µM*	16µM*	4.7µM*
Cc1nc2cc(NC(=O)Nc3nccs3)ccc2n1C	6%	-1%	?	-1%
O=C(CCc1ccc(O)c(O)c1)NNC(=S)NCCc1ccccc1	-4%	-18%	1%	-11%
NC1=NC(=O)/C(=C/c2ccc(Br)cc2)S1	10%	-7%	22%	1%
Oc1ccc2ccccc2c1CNc1ccc(Br)cn1	-4%	-2%	0%	5%
Nc1c(C(=O)Nc2ccccc2)sc2nc(-c3ccco3)ccc12	-14%	2%	7.9µM*	-21%
O=C(NCc1cccnc1)/C(=C/c1ccc(-c2cccc(C(F)(F)F)c2)o1)NC(=O)c1ccccc1	10%	-7%	5%	-11%
CCN(CC)CCNC(=O)c1ccc(NC(=O)c2cn(-c3ccccc3)nc2-c2cccs2)cc1	?	25%	?	-7%
CC(C)NC(=O)c1cc(C2CCCCN2C(=O)c2ccc(Cl)cc2)on1 (stereo not given)	0%	.	.	-24%
CCN1C(=O)[C@@H]2[C@@H]3CN(S(=O)(=O)c4ccc(C)cc4)[C@@H](c4ccccc4)[C@@H]3C(=O)C[C@@H]2C1=O	?	.	.	0%
O=C(/C=C/c1ccco1)Nc1nc(-c2ccccn2)cs1	-10%	?	-79%	-26%
COCCC(=O)N1CCCC(C(=O)c2ccccc2SC)C1 (stereo not given)	-17%	-5%	.	-17%
CCOC(=O)c1c(-c2ccc(C)o2)csc1NC(=O)CSc1nnc(C)s1	-11%	-18%	22µM*	-9%
CC1(C)CC(=O)C=C(c2cccc(Br)c2)C1	-25%	?	.	27µM*
O=C(CC1OC(=O)c2ccccc21)Nc1ccccc1N1CCOCC1 (stereo not given)	3%	-4%	2%	-9%
COc1ccc(NS(=O)(=O)c2cc(NC(=O)c3cnccn3)ccc2N2CCCC2)cc1	-13%	?	-24%	21µM*
SMILES	ALOX12 inh	VDR inhibitor	Sfp PPTase inh	PLK1 PBD inh
O=c1[nH]c(-c2ccccn2)nc2ccccc12	55%	22%	79µM*	3%
COC(=O)Cn1c2ccc(F)cc2c2nc(C)sc21	?	79µM*	-24%	?
CS(=O)(=O)N1CCC(C2CCN(Cc3cccs3)C2)CC1 (stereo not given)	85%	.	.	.
Nc1c(C(=O)NCc2ccco2)c2nc3ccccc3nc2n1CCc1ccc(F)cc1	?	-13%	25µM*	-18%
Clc1ccccc1-c1nnc2n1-c1ccccc1SC2	0%	-3%	15%	-4%
O=C(c1cc(Cl)ccc1Cl)N1CCc2ccccc21	-22%	?	22%	27µM*
COc1ccc(-[n+]2c(C)cc(/C=C3\Sc4ccccc4N3C)cc2C)cc1	?	-10%	20µM*	17%
CCOc1ccc2nc(Cl)c(C3CC(c4ccco4)=NN3S(C)(=O)=O)cc2c1 (stereo not given)	?	5%	-29%	-6%
Cc1ccc(C2=C(O)C(=O)C(c3ccc(C)cc3)=C(O)C2=O)cc1	1.1µM*	-8%	.	-3%
